The record followed here is PubChem BioAssay (NCI).

Test systems include HCT-15 colon; HT29 colon; SNB-75 CNS; SNB-19 CNS; U251 CNS; PC-3 prostate; SK-MEL-5 melanoma; UACC-62 melanoma; LOX IMVI melanoma; SK-MEL-28 melanoma; SN12C renal; UO-31 renal; TK-10 renal; ACHN renal; CAKI-1 renal; A498 renal; CCRF-CEM leukemia; MOLT-4 leukemia; SK-MEL-2 melanoma; EKVX NSCLC.
Test in all cases: NCI-60 one-dose screen, 48 h (100 = growth as untreated, 0 = no growth, -100 = all killed)
What all share (conditions): 10 µM unless noted

The structures appear in SMILES notation. Several values for one entry are separate records, joined by “and”; a condition that tells them apart may be missing. Identical values can stand only once. About 83,000 compounds went through this panel and 20% of them were active in at least one assay; those are over-represented in the sample as a whole.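 Method: cells in 96-well plates; compound added at one concentration; 48 h incubation; percent growth measured; values under 10 scored active.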 Activity calls are given as the source filed them.

As for `CCCN1C(=O)/C(=c2\sc3n(c2=O)C2C(NN=3)N(CC)C(=O)N2CC)c2ccccc21` (configuration not stated), the growth in the experiment with HCT-15 colon was 12.5% (inactive); with HT29 colon it was 3.33% (active); in the experiment on SNB-75 CNS, 17.2% (inactive); with SNB-19 CNS, 27.7% (inactive); in the experiment on U251 CNS, 17.6% (inactive); in the experiment with PC-3 prostate it was 32.9% (inactive). In addition, the growth was 14.3% (inactive) with SK-MEL-5 melanoma; 24.7% (inactive) with UACC-62 melanoma; 17.1% (inactive) in the experiment with LOX IMVI melanoma; 48.1% (inactive) in the experiment with SK-MEL-28 melanoma; 23.1% (inactive) in the experiment with SN12C renal; 33.6% (inactive) in the experiment with UO-31 renal. Further, the growth in the experiment on TK-10 renal is 73.9% (inactive); in the experiment with ACHN renal it was 33.1% (inactive); in the experiment with CAKI-1 renal, 33.8% (inactive); in the experiment with A498 renal it was 5.22% (active); in the experiment on CCRF-CEM leukemia, 13.6% (inactive); with MOLT-4 leukemia, 19.1% (inactive).

As for `Cn1cc(-c2csc(-c3c[nH]c4ccc(F)cc34)n2)c2cnccc21`, the growth is -69.7% (active) in the experiment on HCT-15 colon; -52.6% (active) in the experiment with HT29 colon; -89.1% (active) in the experiment with SNB-75 CNS; 14.3% (inactive) with SNB-19 CNS; -74.6% (active) in the experiment on U251 CNS; -97% (active) with SK-MEL-5 melanoma. In addition, the growth with UACC-62 melanoma is -78.5% (active); in the experiment on LOX IMVI melanoma, -90.4% (active); with SK-MEL-28 melanoma, -95.9% (active); in the experiment on SK-MEL-2 melanoma, -66.4% (active); in the experiment on EKVX NSCLC it was -28.4% (active); in the experiment on SN12C renal, -48.5% (active). The growth with UO-31 renal was -75.3% (active); in the experiment on TK-10 renal it was -28% (active); in the experiment with ACHN renal it was -54% (active); in the experiment with CAKI-1 renal, -57.8% (active); in the experiment on A498 renal, 74.8% (inactive); in the experiment with CCRF-CEM leukemia, -32.3% (active). Besides, the growth with MOLT-4 leukemia is -34.7% (active).

Take `COc1ccc(Oc2nc(Nc3ccc(N4CCOCC4)cc3)ncc2NC(=O)c2cc(OC)cc(OC)c2)cc1`: the growth in the experiment on HCT-15 colon was 67.7% (inactive); in the experiment with HT29 colon, 72% (inactive); in the experiment with SNB-75 CNS, 79.1% (inactive); in the experiment with SNB-19 CNS, 87.4% (inactive); in the experiment with U251 CNS, 82.7% (inactive); with SK-MEL-5 melanoma it was 77.2% (inactive). The growth was 87.8% (inactive) in the experiment with UACC-62 melanoma; 84.7% (inactive) with LOX IMVI melanoma; 100% (inactive) with SK-MEL-28 melanoma; 95.4% (inactive) in the experiment on SK-MEL-2 melanoma; 94.8% (inactive) in the experiment on EKVX NSCLC; 89% (inactive) with SN12C renal. The growth in the experiment on UO-31 renal was 55.5% (inactive); in the experiment on TK-10 renal, 103% (inactive); in the experiment with ACHN renal it was 86.1% (inactive); with CAKI-1 renal, 100% (inactive); with A498 renal it was 8.34% (active); in the experiment on CCRF-CEM leukemia it was 70% (inactive). Also, in the experiment with MOLT-4 leukemia, the growth is 53.3% (inactive).

In the case of `CCCCC#Cc1c(/C=C(\CCCC)SCC)n(C)c(=O)[nH]c1=O`, the growth was 89.8% (inactive) in the experiment on HCT-15 colon; 92.6% (inactive) with HT29 colon; 90.1% (inactive) with SNB-75 CNS; 107% (inactive) in the experiment with SNB-19 CNS; 117% (inactive) with U251 CNS; 99% (inactive) with SK-MEL-5 melanoma. Further, the growth was 90.4% (inactive) with UACC-62 melanoma; 96.6% (inactive) in the experiment on LOX IMVI melanoma; 118% (inactive) in the experiment with SK-MEL-28 melanoma; 67.1% (inactive) in the experiment on SK-MEL-2 melanoma; 104% (inactive) in the experiment on EKVX NSCLC; 101% (inactive) in the experiment with SN12C renal. In addition, the growth is 90.9% (inactive) with UO-31 renal; 104% (inactive) in the experiment on TK-10 renal; 101% (inactive) in the experiment on ACHN renal; 102% (inactive) with CAKI-1 renal; 72% (inactive) in the experiment on A498 renal; 95% (inactive) with CCRF-CEM leukemia. Moreover, the growth with MOLT-4 leukemia is 62.1% (inactive).

Take `Cn1cc(C2=C(c3cccc4ccccc34)C(=O)NC2=O)c2cc(Br)ccc21`: the growth was 91.3% (inactive) in the experiment on HCT-15 colon; 90.5% (inactive) in the experiment with HT29 colon; 37.9% (inactive) in the experiment on SNB-75 CNS; 108% (inactive) with SNB-19 CNS; 91.7% (inactive) with U251 CNS; 93.5% (inactive) in the experiment with SK-MEL-5 melanoma. Also, the growth in the experiment with UACC-62 melanoma is 112% (inactive); in the experiment with LOX IMVI melanoma, 89.8% (inactive); in the experiment on SK-MEL-28 melanoma it was 111% (inactive); in the experiment with SK-MEL-2 melanoma, 111% (inactive); in the experiment with EKVX NSCLC, 88.5% (inactive); with SN12C renal, 95.2% (inactive). Further, the growth with UO-31 renal is 80.8% (inactive); in the experiment on TK-10 renal, 101% (inactive); with ACHN renal, 80.6% (inactive); in the experiment with CAKI-1 renal, 69.2% (inactive); in the experiment on A498 renal, 69.8% (inactive); in the experiment with CCRF-CEM leukemia, 84% (inactive). Besides, in the experiment on MOLT-4 leukemia, the growth is 77.1% (inactive).

`CC(C)(C)c1cc(NC(=O)Nc2ccc(-c3cn4c(n3)sc3cc(OCCN5CCOCC5)ccc34)cc2)no1`: the growth in the experiment on HCT-15 colon is 23.8% (inactive) and 51.5% (inactive); with HT29 colon it was -41.7% (active) and -1.96% (active); in the experiment with SNB-75 CNS, 45.4% (inactive) and -7.53% (active); in the experiment with SNB-19 CNS it was 37.4% (inactive) and 11.4% (inactive); in the experiment on U251 CNS, -3.4% (active) and 0.378% (active); with SK-MEL-5 melanoma it was 13.5% (inactive) and 9.61% (active). Moreover, the growth in the experiment with UACC-62 melanoma is -53.4% (active) and 5.34% (active); in the experiment with LOX IMVI melanoma, 0.319% (active) and 23.4% (inactive); in the experiment with SK-MEL-28 melanoma, 42.9% (inactive) and 33.8% (inactive); in the experiment on SK-MEL-2 melanoma, 10.8% (inactive); with EKVX NSCLC it was 47.6% (inactive) and 68.4% (inactive); in the experiment with SN12C renal, 15.6% (inactive) and 19.3% (inactive). For the same molecule, the growth is 10.7% (inactive) and 28.2% (inactive) in the experiment on UO-31 renal; 24.2% (inactive) and 45% (inactive) in the experiment with TK-10 renal; 12.4% (inactive) and 26.7% (inactive) in the experiment on ACHN renal; 30.4% (inactive) and 13.4% (inactive) in the experiment with CAKI-1 renal; 8.16% (active) and 37.7% (inactive) in the experiment on A498 renal; 18.7% (inactive) and 20% (inactive) in the experiment with CCRF-CEM leukemia. The growth with MOLT-4 leukemia was 1.69% (active) and 40% (inactive).

Regarding `Cn1cc(-c2nonc2-c2cn(C)c3ccc(Br)cc23)c2ccccc21`, the growth with HCT-15 colon was 26.1% (inactive); with HT29 colon it was 9.17% (active); with SNB-75 CNS, -0.37% (active); with SNB-19 CNS, 27.6% (inactive); with U251 CNS, 23.3% (inactive); with SK-MEL-5 melanoma, 37.2% (inactive). In addition, the growth in the experiment with UACC-62 melanoma is 21.8% (inactive); in the experiment on LOX IMVI melanoma, 31.2% (inactive); in the experiment with SK-MEL-28 melanoma, 55.9% (inactive); in the experiment on SK-MEL-2 melanoma, 33.5% (inactive); in the experiment on EKVX NSCLC, 48.6% (inactive); with SN12C renal, 37.1% (inactive). For the same molecule, the growth was 32.3% (inactive) with UO-31 renal; 60.7% (inactive) with TK-10 renal; 33.5% (inactive) in the experiment on ACHN renal; 25.8% (inactive) with CAKI-1 renal; -5.37% (active) in the experiment on A498 renal; 15.5% (inactive) in the experiment with CCRF-CEM leukemia. Moreover, the growth with MOLT-4 leukemia is 27.2% (inactive).
